Screens as filed in PubChem BioAssay.
Most compounds without a hit are left out; they make up all but 1.5% or so of the library.
NTR1 ag – agonists of human neurotensin receptor NTR1; P30989; NTR1-U2OS beta-arrestin-GFP spot imaging, agonist mode; activation, % at 20 µM; 0.17% of 330,000 active; AID 493036;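 active = activation at or above 40% of the spot to cytoplasm intensity ratio, with at least 20 cells analyzed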;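 also: 0% = DMSO without peptide and 100% = 100 nM NTR1 peptide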
CRFBP-R2 agonist – CRF-BP/CRF-R2 complex agonism; HEK293 CRF-R2/CRF-BP, calcium dye fluorescence (FLIPR); percent of saturating CRF peptide response; 0.46% of 350,000 active; activation, % at 13.2 µM;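 active = activation of at least 50%, plus an integration ratio under a set limit after plate pattern correction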;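 also: plate controls were neutral control wells without compound for no effect and CRF at EC100 for full effect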
V-ATPase pH – regulators of yeast V-ATPase proton transport | S. cerevisiae, pHLuorin cytosolic pH fluorescence | response, % at 10 µM | 0.37% of 350,000 active; in the data active = response mostly above about 7.3%, no sharp cut-off; inactive = mostly below about 5.4%; also: actives read high
CRFBP-R2 block – CRF-BP/CRF-R2 complex antagonism | HEK293 CRF-R2/CRF-BP, CRF-induced calcium fluorescence | inhibition, % at 11.8 µM | 0.59% of 350,000 active | AID 588475;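 active = inhibition of the ligand-induced calcium signal above about 50% at the single tested concentration, limit read from the data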
V-ATPase pH SP – yeast V-ATPase proton transport regulation; shares compounds with V-ATPase pH; S. cerevisiae pHLuorin cytosolic pH; response, % at 10 µM; 2% of 980 active; AID 602197; in the data active = response above about 24%;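 also: plate controls were vehicle wells for no effect and positive control wells for full effect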
* = called active by the depositor; x = no result shown.

SMILES | NTR1 ag | CRFBP-R2 agonist | V-ATPase pH | CRFBP-R2 block | V-ATPase pH SP
CCCCn1c(N)c(N(CC(C)C)C(=O)CC2OC(=O)c3ccccc32)c(=O)[nH]c1=O (stereo unspecified) | 0.2 | -1.4 | 10.7* | -7.7 | 0.9
CCOC(=O)Cc1csc(SC(C)C(=O)NC2CCCCC2C)n1 (stereo unspecified) | -1.7 | -2.0 | 0.8 | -1.0 | x
COc1ccc([C@H]2C[C@@H](O)[C@H](n3cc(-c4ccc(F)cc4)nn3)CN2C(=O)C2CCCCC2)cc1 | x | -1.4 | 7.0* | 10.6 | 1.0
COCCNC(=S)N(CCc1c(C)[nH]c2ccccc12)Cc1ccco1 | 3.4 | -3.4 | 10.7* | 19.0 | -2.9
COc1cccc(CNC(=O)C(c2ccc(Cl)cc2)C(C)C)c1 (stereo unspecified) | 2.3 | -0.1 | -0.2 | -6.0 | x
CCOC(=O)c1c(C)[nH]c(C)c1S(=O)(=O)N1CCOCC1 | -0.3 | 0.3 | 3.7 | 7.2 | x
COn1c(SCc2cccc(Cl)c2)nc2ccccc2c1=O | 5.3 | 1.5 | 15.1* | 3.7 | -0.9
Cc1nc2n(n1)C(O)c1cc([N+](=O)[O-])ccc1S2 (stereo unspecified) | 0.7 | x | x | x | x
COC(=O)Cn1c(=O)c(C)nc2ccccc21 | 0.7 | -0.3 | -1.6 | 9.2 | -3.0
